Screens: PubChem BioAssay, National Center for Advancing Translational Sciences (NCATS)
Compounds with a hit are over-represented: about 2.3% of the library has one in this group of screens.
Tau FP inhib: tau fibrillization inhibition (FP) | P10636 | K18 P301L tau heparin fibrillization, Alexa594 FP, 6 h | Potency, µM (doses to about 57.7 µM), without a hit: at the highest dose activity, negative = inhibition, hits mostly inhibitors | 0.39% of 280,000 active; note: potency is the fitted concentration of half-maximal effect; nearly all actives have a fitted effect of over 55% in size
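Read-out: fluorescence polarization of Alexa 594-labeled tau (0.24 uM), 555 nm excitation, 632 nm emission. Mixtures held 15 uM unlabeled K18 P301L, compound and 20 uM heparin, pH 7 acetate buffer, incubated 6 hr at 37 C.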
FBPA coupling cs: inhibits coupling enzyme system, counter-screen for aldolase hits. activity change, negative = inhibition, % at 58.2 µM, hits read low. 0.67% of 290,000 active. coupling enzyme system counterscreen, AmpLite Red fluorescence; in the data active = activity change below about -30%
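Fluorescence at 525 nm excitation and 598 nm emission measured inhibition of the coupled detection system without aldolase. Compounds (at 57.5 uM final) were preincubated 10 min at room temperature with coupling enzyme reagent before a 20 min substrate/AmpLite Red step.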
Tau fluor cs: counter-screen for tau fibril formation inhibitors. tau K18 P301L Alexa594 fluorescence, heparin fibrillization. Potency, µM (doses to about 57.7 µM), without a hit: at the highest dose activity change, negative = decrease. 0.93% of 280,000 active. AID 1463; note: potency is the fitted concentration of half-maximal effect; nearly all actives have a fitted effect of over 55% in size
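Human tau K18 P301L (15 uM unlabeled, 0.24 uM Alexa 594-labeled) in 100 mM sodium acetate pH 7 with 20 uM heparin, 6 hr at 37 C. ThT 30 uM added, 1 hr ambient; Alexa 594 FP and total fluorescence read at 555/632 nm.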
Tau ThT inhib: inhibitors of human tau fibril formation, thioflavin T binding | P10636 | recombinant tau K18 P301L, heparin-induced fibrillization, ThT fluorescence | Potency, µM (series often up to 57.4 µM), inactives show at the top dose activity, negative = inhibition, most hits filed as inhibitors | 2.1% of 270,000 active | AID 1460; note: potency is the fitted concentration of half-maximal effect; nearly all actives have a fitted effect of over 55% in size
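Using a mix of unlabeled (15 uM) and Alexa 594-labeled (0.24 uM) tau K18 P301L, heparin-triggered fibrillization over 6 hr at 37 C was scored by ThT fluorescence.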
USP1-UAF1 inh: blocks the human USP1/UAF1 deubiquitinase complex; O94782; Potency, µM (highest dose often 57.1 µM), without a hit: at the highest dose activity change, negative = inhibition, most hits filed as inhibitors; AID 743255; 0.23% of 390,000 active; recombinant USP1/UAF1, Ub-Rhodamine cleavage fluorescence; note: potency is the fitted concentration of half-maximal effect; nearly all actives have a fitted effect of over 60% in size
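1 nM enzyme complex + cpd, 15 min RT; start with Ub-Rho 150nM final; kinetic fluorescence ex 480/em 540, 6 reads q60 s. Buffer 50mM HEPES pH 7.8, 0.5mM EDTA, 0.1 mg/ml BSA, 1mM TCEP, 0.01% Tween-20.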
The depositor's hits bear a star; ? = inconclusive; · = no result given; [ ] = remark or other dose. Unless noted, calls come from the whole dose curve; as a rule, active = well fitted curve in the direction sought with a large enough effect; inconclusive = small, poorly fitted or top-dose-only effect, or another doubt; inactive = no such curve, though single readings can be large; an effect the other way counts as inactive or inconclusive. % is set by controls: 0 for no effect and ±100 for the full control effect.

SMILES	Tau FP inhib	FBPA coupling cs	Tau fluor cs	Tau ThT inhib	USP1-UAF1 inh
CCN(CC)C(=O)C(Oc1ccc(S(=O)(=O)N2CCCC2)cc1[N+](=O)[O-])c1ccccc1 (centres undefined)	·	-1.5	·	·	-4.8%
Cc1ccc(NC(=O)CCCc2nnc3n(C)c(=O)c4sccc4n23)cc1C	7.5%	·	-6.9%	-1.0%	-0.2%
Cc1cccc(-n2c(=O)c3c(c4cc(C)ccc4n3C)n(C)c2=O)c1	-8.2%	·	-7.0%	1.9%	-0.9%
CC1CCN(C(=O)c2ccc3c(c2NCCO)C(=O)c2ccccc2C3=O)CC1	2.5%	-2.6	?	?	-17.2%
Cc1nccc(-c2cccc(N/N=C(\C#N)C(=O)c3ccccc3)c2)n1	2.7%	5.4	?	8.91µM*	-17.2%
CCCCOC(=O)CSc1nc(N)c(C#N)c(-c2ccc(OCC)cc2)c1C#N	?	-2.0	-19.8%	-4.1%	-19.7%
Cc1cccc(NC(=O)CSc2nnc(-c3ccco3)c(-c3ccco3)n2)c1C	12.6µM*	-15.0	?	7.94µM*	-8.0%
Cc1ccc(-n2c(=O)c3c4c(sc3n(CC(=O)Nc3ccccc3C)c2=O)CCCCC4)cc1C	-1.7%	·	-0.6%	2.3%	-4.0%
Cc1ccc(NC(=S)Nc2ccccn2)cc1C	-1.9%	1.4	-18.0%	-13.9%	-16.8%
COc1ccc(Nc2nc(-c3cccs3)cs2)cc1	4.0%	1.3	?	?	-17.3%
CCCc1nn2c(N)c(/C=C3\C=Nc4ccccc43)c(=O)nc2s1	-10.0%	-4.8	?	8.91µM*	-14.1%
C(=Nc1ccc(Nc2ccccc2)cc1)c1ccc2ccccc2c1	?	-3.7	8.91µM*[quencher]	7.94µM*	-9.0%
Oc1ccc(/C=N/Nc2cc(N3CCOCC3)nc(N3CCOCC3)n2)cc1	·	·	·	·	-13.4%
CN(C)c1ccc(C(CNS(=O)(=O)c2ccc(F)cc2F)N2CCOCC2)cc1 (centres undefined)	0.1%	·	-28.6%	?	-10.4%
Cc1ccc(C2C(C#N)=C(N)Oc3c2sc2ccccc32)o1 (centres undefined)	?	-26.9	?	14.1µM*	·
O=C(O)C(Cc1ccccc1)N1C(=O)/C(=C/c2cccc3ccccc23)SC1=S (centres undefined)	-6.1%	7.9	-16.1%	20µM*	·
O=C(O)c1cccc(N/N=C/c2ccc(-c3ccccc3)cc2)c1	-6.2%	6.8	?	14.1µM*	-25.6%
Oc1ccc(-c2csc(-c3ccccc3)n2)cc1O	-1.5%	-2.8	15.8µM*[quencher]	10µM*	-15.5%
N#C/C(=N\Nc1ccc(S(=O)(=O)N2CCCCC2)cc1)C(N)=S	-5.1%	3.0	-13.2%	12.6µM*	-16.7%
CCN(CC(=O)Nc1cc(Cl)ccc1C)C(=O)C1CC1	·	·	·	·	-13.5%
COCCNC(=O)CSc1nc(-c2cc(OC)c(OC)c(OC)c2)[nH]c1-c1ccc(Cl)cc1	?	·	15.8µM*[quencher]	?	?
CCOC(=O)CNc1ccc2c(c1)OCO2	?	-38.4*	-28.4%	31.6µM*	2.3%
Cc1ccc(OCC(=O)Nc2ccc3nc(Nc4cccc(Cl)c4)cc(C)c3c2)cc1	-10.0%	·	?	-10.7%	?
CC(=O)c1ccc(NC(=O)C2CCCN(S(=O)(=O)c3cn(C)cn3)C2)cc1 (centres undefined)	-0.9%	·	-2.1%	3.1%	-16.3%
CC(=C1C(=O)c2ccccc2C1=O)N1CCC(C(N)=O)(N2CCCCC2)CC1	-8.8%	-9.9	-20.0%	31.6µM*	-12.2%
SMILES	Tau FP inhib	FBPA coupling cs	Tau fluor cs	Tau ThT inhib	USP1-UAF1 inh
O=C1NC(=O)c2cc(Nc3ccccc3)c(Nc3ccccc3)cc21	-0.1%	1.9	14.1µM*[quencher]	14.1µM*	·
O=C1NN(c2ccc(F)cc2)C(=O)/C1=C\C=C\c1ccco1	?	3.6	?	12.6µM*	-1.2%
N#CC12COC3(CCCCC3C1(C#N)C#N)OC2=N (centres undefined)	?	-4.9	-21.7%	14.1µM*	3.9%
CCN(CC)c1ccc2cc(NC(=O)CCC(=O)O)c(=O)oc2c1	-3.3%	-0.5	-0.8%	?	28.2µM*
CCOC(=O)c1c(C)n(-c2ccccc2)c2ccc(OC(=O)c3ccccc3NC(=O)C(C)(C)C)cc12	-5.9%	·	1.0%	1.0%	-31.6%
O=C1C(c2c(O)[nH]c3ccccc23)=Nc2ccccc21	-3.0%	2.1	?	?	-13.8%
Nc1[nH]n2c(=O)c3c(nc2c1N=Nc1ccccc1)CCCC3	0.9%	-5.8	?	4.47µM*	-2.5%
Fc1cccc2sc(Nc3nc4cc5c(cc4s3)OCCO5)nc12	-4.9%	1.4	14.1µM*[quencher]	?	-16.6%
